Source: PubChem BioAssay AID1053126 (Broad Institute, 2014)
Potency and affinity values are given separately. Activity calls are given as the source filed them.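 The calls were made as follows: active = cell killing with a fitted half-effect concentration at or below twice the top valid dose; inconclusive = flat curve with 30 to 70 percent drop, or poor fit; inactive = the rest.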

test: HEK293T cell cytotoxicity, dose response, cytotoxicity control, ATP luminescence, cherry-pick, set 6 (AID 1053126); details: HEK293T viability, CellTiter-Glo ATP luminescence, 72 h; series mostly up to 26 µM; activity change, negative = cytotoxicity: at the top concentration;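 also: 0% = neutral control wells and -100% = mitoxantrone 10 µM positive control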

Row | SMILES | activity change, negative = cytotoxicity
1 | CC12CC(c3ccccc3O1)C(C(=O)OCc1ccccc1)C(=O)N2 (stereo not drawn) | -5.13% (inactive)
2 | CC(C)OP(=O)(O)NC(=O)c1ccccc1 | -13.2% (inactive)
3 | Nc1ccc2ccc3cccc[n+]3c2c1 | -7.98% (inactive)
